Compounds with a hit are over-represented: about 3.3% of the library has one in this group of screens.
HCV inhibitor: inhibitors of hepatitis C virus infection. Huh7.5.1 HCVcc-Cre infection, luciferase reporter, 44 h. Potency, µM (doses to about 41.8 µM), for inactives: top-dose activity change, negative = inhibition, usual class: inhibitors. AID 651820. 340,000 tested, 3.4% active; active means well fitted inhibition curve with a large enough effect; inconclusive means small, poorly fitted or top-dose-only effect, or another doubt; inactive means no such curve, though single readings can be large or run the other way
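HCVcc-Cre virus at an moi near 0.5 was added right after compound to cells cultured 4 h from seeding (1,000 cells/well). Luciferase activity was determined 44 h later, 15 min after substrate addition at RT.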
VACV mCherry inh: vaccinia inhibition (mCherry reporter) | Vaccinia virus mCherry reporter infection, fluorescence | Potency, µM (highest dose often 36.5 µM), for inactives: at the top dose activity change, negative = inhibition, hits mostly inhibitors | 310,000 tested, 0.63% active | AID 720579; calls by dose curve; tested in A549 cells; further: nearly all actives have a fitted effect of over 35% in size
VACV Venus inh: vaccinia inhibition (Venus reporter); Vaccinia virus Venus reporter expression, fluorescence; 330,000 tested, 0.46% active; AID 720580; Potency, µM (doses to about 36.5 µM), inactives show at the highest dose activity change, negative = inhibition, most hits filed as inhibitors; calls by dose curve; tested in A549 cells; further: nearly all actives have a fitted effect of over 30% in size
The depositor's hits bear a star; ! = not confirmed by another sample. On the % scale 0 is the no-effect control and ±100 the full control effect; potency means the concentration at half of the fitted maximal effect.

For O=C(/C=C/c1ccccc1[N+](=O)[O-])Nc1cccc(S(=O)(=O)NC2=NCCCCC2)c1 the results were HCV inhibitor 3.2µM*, VACV mCherry inh inactive and VACV Venus inh -17%.
CCOc1ccc(C(=O)N2CCC(C(=O)c3ccc4c(c3)OCCO4)CC2)cc1 was read as HCV inhibitor 10µM*.
`COc1ccccc1N(C)S(=O)(=O)c1ccc(C(=O)Nc2cc(F)ccc2C)cc1` gave HCV inhibitor 6.3µM*, VACV mCherry inh -3% and VACV Venus inh -12%.
Screening O=C(Nc1ccc(Cl)cc1Cl)[C@@H]1CC=C[C@@H]2CCN(C3CCCCC3)C(=O)[C@@H]21 returned VACV mCherry inh -1% and VACV Venus inh -7%.
`COC(=O)C1=C(C)N(Cc2ccccc2)C(=O)N[C@H]1c1cccc(C(F)(F)F)c1` gave HCV inhibitor 0.4µM*, VACV mCherry inh inactive and VACV Venus inh -26%.
Screening N=c1ccn(Cc2ccccc2Cl)cc1 returned HCV inhibitor 2.5µM* and VACV Venus inh inconclusive.
For O=C(N/N=C/c1ccccn1)c1ccccc1 the results were HCV inhibitor 8%, VACV mCherry inh inconclusive and VACV Venus inh 6%.
For O=C(Nc1ccc(Br)cc1)C1CCN(c2ncccn2)CC1 the results were VACV mCherry inh -4% and VACV Venus inh -6%.
For CN(Cc1ccno1)C(=O)CC1C(=O)NCCN1CC(c1ccccc1)c1ccccc1 (stereo not drawn) the results were HCV inhibitor 6%, VACV mCherry inh -25% and VACV Venus inh -7%.
Screening CCOC(=O)C1=C(c2ccccc2)N=c2sc(=Cc3cc(OC)c(OC)c(OC)c3)c(=O)n2C1c1cccs1 (stereo not drawn) returned VACV mCherry inh -7% and VACV Venus inh -10%.
Cc1ccc(CNc2ncnc3cc(Cl)ccc23)cc1 was read as HCV inhibitor 11µM*.
CCc1ccc(N2CC(C)Cn3c2nc2c3c(=O)[nH]c(=O)n2C)cc1 (stereo not drawn) was read as HCV inhibitor 25µM*, VACV mCherry inh inconclusive and VACV Venus inh inconclusive.
C[C@H](NC(=O)c1nc[nH]c1C(=O)N1CCN(C(=O)OC(C)(C)C)CC1)C(=O)OCc1ccccc1 was read as HCV inhibitor 19%, VACV mCherry inh inactive and VACV Venus inh -3%.
`COc1ccc(OCCSc2ccc(S(=O)(=O)N3CCCC3)cn2)cc1` gave HCV inhibitor 11µM*.
Screening COc1ccc(S(=O)(=O)N2CCN(C(=O)c3cc4c(s3)CCC4)CC2)cc1 returned HCV inhibitor -13%, VACV mCherry inh inactive and VACV Venus inh -15%.
CCc1cc(C(=O)NCC2Cc3cc(C)cc(-c4cc(C(C)=O)ccc4F)c3O2)n(C)n1 (stereo not drawn) was read as VACV mCherry inh -26% and VACV Venus inh -23%.
For CCN1CCN(c2ccc(NC(=O)c3cc(OC)c(OC)c(OC)c3)cc2)CC1 the results were HCV inhibitor 5%.
CC(=O)Nc1ccc(/C=C/c2ccnc3ccccc23)cc1[N+](=O)[O-] was read as VACV mCherry inh inactive and VACV Venus inh -14%.
For Cc1ccc(Cc2nc3ccccc3nc2SCC(=O)N2CCN(c3ccccc3F)CC2)cc1 the results were VACV mCherry inh 6% and VACV Venus inh -10%.
`CCOc1ccc(C(=O)NCC2CCN(CC3CCCCC3)CC2)cc1` gave HCV inhibitor -8%, VACV mCherry inh -15% and VACV Venus inh -14%.
`CCc1c(C)sc2c1CCN(C(=O)Nc1cc(Cl)c(OC)cc1OC)C2c1ccccc1` (stereo not drawn) gave VACV mCherry inh -8% and VACV Venus inh -9%.
Screening COc1cc(Cl)c(CC(=O)NO)cc1OC returned VACV mCherry inh inactive and VACV Venus inh -15%.
CS(=O)(=O)N1CCc2cc(-c3csc(NCC4CCCO4)n3)ccc21 (stereo not drawn) was read as HCV inhibitor -29%, VACV mCherry inh inactive and VACV Venus inh 1%.
Screening O=C(Nc1ccc2cn[nH]c2c1)c1c(Cl)cccc1Cl returned HCV inhibitor -18%, VACV mCherry inh -23% and VACV Venus inh -21%.
For N=c1c2c3c(sc2ncn1CCCO)CCCC3 the results were HCV inhibitor 8% and VACV Venus inh 1%.
`Cc1ccc(C)c(CSc2cn(CCNC(=O)c3cccs3)c3ccccc23)c1` gave VACV mCherry inh -16% and VACV Venus inh -12%.
For Cc1nc(NC(C)c2ccccc2)c2oc3ccccc3c2n1 (stereo not drawn) the results were HCV inhibitor 6.3µM*, VACV mCherry inh inconclusive and VACV Venus inh inconclusive.
For CCOC(=O)c1cnc2c(OC)cccc2c1N1CC(C)CC(C)C1 (stereo not drawn) the results were HCV inhibitor 13µM*.
`CC(C)Oc1ccc(C(=O)NN2C(=O)NC3(CCCCC3)C2=O)cc1` gave HCV inhibitor 0%, VACV mCherry inh -5% and VACV Venus inh -10%.
O=S(=O)(c1ccc(Br)cc1)N1CCN(c2nc(-c3ccccc3)nc3ccccc23)CC1 was read as VACV mCherry inh -2% and VACV Venus inh -12%.
`COc1ccc(-c2cn3cccnc3n2)cc1NC(=O)C(C)Oc1ccccc1` (stereo not drawn) gave HCV inhibitor 22µM*, VACV mCherry inh inconclusive and VACV Venus inh -16%.
`Cc1nc2c(ccc3nc(NC(=O)Cc4ccccc4)sc32)s1` gave HCV inhibitor 10µM*, VACV mCherry inh -16% and VACV Venus inh -28%.
For COc1ccc(C(=O)C2CCN(CC(=O)NCc3ccccc3)CC2)cc1 the results were HCV inhibitor inconclusive, VACV mCherry inh -26% and VACV Venus inh -17%.
For CCN1CCOC(=O)C1CC(=O)Nc1ccc(C)c(Cl)c1 (stereo not drawn) the results were VACV mCherry inh -5% and VACV Venus inh 9%.
Screening CCCCn1c(N)c(N(CCOC)C(=O)c2ccc(C)o2)c(=O)[nH]c1=O returned HCV inhibitor 10%, VACV mCherry inh -15% and VACV Venus inh -3%.
Cc1cccc2[nH]c3c(N4CCC5(CC4)OCCO5)ncnc3c12 was read as HCV inhibitor 8.9µM*.
c1ccc(COc2ccc(Nc3ncnc4nc[nH]c34)cc2)cc1 was read as HCV inhibitor -22%, VACV mCherry inh 7.1µM* and VACV Venus inh -30%.
Screening CCc1nn(CC(=O)NCC(C)c2ccccc2)c(=O)c2cc3c(OC)cccc3n12 (stereo not drawn) returned VACV mCherry inh -13% and VACV Venus inh 10%.
For COc1ccc(C(=O)Nc2cccc(S(=O)(=O)N(C)C)c2)cc1S(=O)(=O)N1CCOCC1 the results were HCV inhibitor inconclusive, VACV mCherry inh -5% and VACV Venus inh -11%.
`COc1cc(CN2CCOc3ccc(CN4CCC(O)(c5cccnc5)CC4)cc3C2)cc(OC)c1` gave VACV mCherry inh -17% and VACV Venus inh 4%.
`Cc1ccc(C(=O)N(C)CC(=O)Nc2ccc(Cl)c(C(F)(F)F)c2)cc1S(=O)(=O)N1CCCCC1` gave HCV inhibitor 7.9µM*.
